Assay [1] addresses human Janus Kinase 2 (Jak2), JAK2 (gene 3717) (UniProt O60674). Kind of assay: NVS_ENZ_hJak2: NovaScreen (NVS) Enzymatic Assay for human Janus Kinase 2 (Jak2) (AID 2283169). An outline of the steps:
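Single-point duplicate screen at 25 uM, with hits run in concentration series to a 50 uM top dose. Substrate-product separation by mobility shift with fluorescence detection, 1 h post-dosing; DMSO baseline.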

The target in assay [2] is Collagenase 3 (Homo sapiens) (UniProt P45452). As to the kind of experiment: NVS_ENZ_hMMP13: NovaScreen (NVS) Enzymatic Assay for human Matrix Metalloproteinase-13 (MMP13) (AID 2283182). An outline of the steps:
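Recombinant MMP13 cleaving fluorescent substrate, cell-free, measured 1 h after dosing. Primary duplicate screen at 25 uM; actives tested in concentration-response up to 50 uM; loss of signal relative to DMSO.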

Assay [3] concerns the target human MAP Kinase-Activated Protein Kinase 2 (MAPKAPK2), MAPKAPK2 (gene 9261) (UniProt P49137). Kind of assay: NVS_ENZ_hMAPKAPK2: NovaScreen (NVS) Enzymatic Assay for human MAP Kinase-Activated Protein Kinase 2 (MAPKAPK2) (AID 2283178). The method, boiled down:
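Chemicals screened in duplicate at 25 uM, then to 50 uM top concentration in concentration-response, against recombinant human MAPKAPK2; substrate conversion read 1 hr post-dosing by fluorescence after electrophoretic mobility-shift separation, loss-of-signal relative to DMSO.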

Assay [4] addresses human Matrix Metalloproteinase-1 (MMP1), MMP1 (gene 4312) (UniProt P03956). As to the kind of experiment: NVS_ENZ_hMMP1: NovaScreen (NVS) Enzymatic Assay for human Matrix Metalloproteinase-1 (MMP1) (AID 2283181). The method, boiled down:
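Cell-free fluorescent substrate assay of human MMP1, read after 1 h. A single 25 uM duplicate screen was followed by concentration series to a maximum of 50 uM for actives meeting threshold; inhibition analysed against DMSO baseline.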

For assay [5], the target named is human Matrix Metalloproteinase-7 (MMP7), MMP7 (gene 4316) (UniProt P09237). As to the kind of experiment: NVS_ENZ_hMMP7: NovaScreen (NVS) Enzymatic Assay for human Matrix Metalloproteinase-7 (MMP7) (AID 2283183). The method, boiled down: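 Compounds first tested at 25 uM in duplicate, then at up to 50 uM in concentration series if active. Protease activity measured by fluorescence intensity 1 h after dosing, with fitting relative to DMSO.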
Chain of human Matrix Metalloproteinase-7 (MMP7), MMP7 (gene 4316) (P09237 whole entry, looked up): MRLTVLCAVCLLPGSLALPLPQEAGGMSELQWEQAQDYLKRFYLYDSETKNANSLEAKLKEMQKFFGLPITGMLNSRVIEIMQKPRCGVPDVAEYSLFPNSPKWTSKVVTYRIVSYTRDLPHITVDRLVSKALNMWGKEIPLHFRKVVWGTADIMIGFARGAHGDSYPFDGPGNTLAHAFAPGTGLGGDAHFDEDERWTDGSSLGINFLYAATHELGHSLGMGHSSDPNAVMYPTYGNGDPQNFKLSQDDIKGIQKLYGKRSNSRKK

The target of assay [6] is human Mitogen-Activated Protein Kinase 1 (MAPK 1), MAPK1 (gene 5594) (UniProt P28482). Kind of assay: NVS_ENZ_hMAPK1: NovaScreen (NVS) Enzymatic Assay for human Mitogen-Activated Protein Kinase 1 (MAPK 1) (AID 2283175). An outline of the steps:
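Cell-free recombinant human MAPK1 enzymatic assay, fluorescence/electrophoretic mobility shift read at 1 h; loss of signal vs DMSO. Primary screen in duplicate at 25 uM; actives (e.g. ≥30% inhibition) run as concentration-response up to 50 uM.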

Assay [7] has as its target Mitogen-activated protein kinase 3 (Homo sapiens) (UniProt P27361). As to the kind of experiment: NVS_ENZ_hMAPK3: NovaScreen (NVS) Enzymatic Assay for human Mitogen-Activated Protein Kinase 3 (MAPK 3) (AID 2283177). An outline of the steps:
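Chemicals were first tested in duplicate at 25 uM, with hits re-run as concentration series (max 50 uM). Recombinant enzyme activity, measured 1 h post-dose in a cell-free format, was read by fluorescence/mobility shift relative to DMSO.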

Our source for the AC50 and outcome values is PubChem BioAssay (EPA / NIEHS).

One may read the AC50 as the concentration at which the activity in the assay is half-maximal.

Records with an inconclusive call do not appear. Some compounds were tested as several samples or in several runs, with calls that do not always agree. Active and inactive are the calls of the source. How the source made its calls: active means hit-call score of the fitted dose curve at least 0.9, where 1 is the maximum; inconclusive means response in the unintended direction; inactive means score below 0.9.

Chain of human MAP Kinase-Activated Protein Kinase 2 (MAPKAPK2), MAPKAPK2 (gene 9261) (P49137 whole entry, looked up): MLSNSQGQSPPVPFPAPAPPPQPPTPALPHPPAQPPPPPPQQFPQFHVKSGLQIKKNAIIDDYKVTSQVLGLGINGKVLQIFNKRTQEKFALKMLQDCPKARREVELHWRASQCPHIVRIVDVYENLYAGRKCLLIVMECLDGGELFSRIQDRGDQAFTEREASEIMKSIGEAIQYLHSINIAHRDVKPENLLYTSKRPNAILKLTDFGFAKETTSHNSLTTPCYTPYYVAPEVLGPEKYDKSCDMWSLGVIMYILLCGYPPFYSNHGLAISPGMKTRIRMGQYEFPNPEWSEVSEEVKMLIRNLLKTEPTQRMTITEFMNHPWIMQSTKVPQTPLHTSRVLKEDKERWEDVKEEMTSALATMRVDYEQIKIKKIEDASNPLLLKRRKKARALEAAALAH
Chain of human Matrix Metalloproteinase-1 (MMP1), MMP1 (gene 4312) (P03956 whole entry, looked up): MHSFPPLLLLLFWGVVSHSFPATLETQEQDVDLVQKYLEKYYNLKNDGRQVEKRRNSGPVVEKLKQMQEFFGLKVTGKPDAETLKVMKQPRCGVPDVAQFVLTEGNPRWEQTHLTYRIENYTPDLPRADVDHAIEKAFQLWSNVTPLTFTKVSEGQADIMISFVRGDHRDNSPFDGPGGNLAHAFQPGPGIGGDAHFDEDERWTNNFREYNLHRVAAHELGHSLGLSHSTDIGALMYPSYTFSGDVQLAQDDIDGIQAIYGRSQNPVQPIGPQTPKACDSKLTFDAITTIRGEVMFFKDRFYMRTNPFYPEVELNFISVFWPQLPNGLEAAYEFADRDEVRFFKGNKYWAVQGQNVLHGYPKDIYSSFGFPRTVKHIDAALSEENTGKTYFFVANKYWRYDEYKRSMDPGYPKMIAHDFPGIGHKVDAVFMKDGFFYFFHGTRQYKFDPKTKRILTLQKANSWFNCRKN
Chain of human Janus Kinase 2 (Jak2), JAK2 (gene 3717) (O60674 whole entry, looked up): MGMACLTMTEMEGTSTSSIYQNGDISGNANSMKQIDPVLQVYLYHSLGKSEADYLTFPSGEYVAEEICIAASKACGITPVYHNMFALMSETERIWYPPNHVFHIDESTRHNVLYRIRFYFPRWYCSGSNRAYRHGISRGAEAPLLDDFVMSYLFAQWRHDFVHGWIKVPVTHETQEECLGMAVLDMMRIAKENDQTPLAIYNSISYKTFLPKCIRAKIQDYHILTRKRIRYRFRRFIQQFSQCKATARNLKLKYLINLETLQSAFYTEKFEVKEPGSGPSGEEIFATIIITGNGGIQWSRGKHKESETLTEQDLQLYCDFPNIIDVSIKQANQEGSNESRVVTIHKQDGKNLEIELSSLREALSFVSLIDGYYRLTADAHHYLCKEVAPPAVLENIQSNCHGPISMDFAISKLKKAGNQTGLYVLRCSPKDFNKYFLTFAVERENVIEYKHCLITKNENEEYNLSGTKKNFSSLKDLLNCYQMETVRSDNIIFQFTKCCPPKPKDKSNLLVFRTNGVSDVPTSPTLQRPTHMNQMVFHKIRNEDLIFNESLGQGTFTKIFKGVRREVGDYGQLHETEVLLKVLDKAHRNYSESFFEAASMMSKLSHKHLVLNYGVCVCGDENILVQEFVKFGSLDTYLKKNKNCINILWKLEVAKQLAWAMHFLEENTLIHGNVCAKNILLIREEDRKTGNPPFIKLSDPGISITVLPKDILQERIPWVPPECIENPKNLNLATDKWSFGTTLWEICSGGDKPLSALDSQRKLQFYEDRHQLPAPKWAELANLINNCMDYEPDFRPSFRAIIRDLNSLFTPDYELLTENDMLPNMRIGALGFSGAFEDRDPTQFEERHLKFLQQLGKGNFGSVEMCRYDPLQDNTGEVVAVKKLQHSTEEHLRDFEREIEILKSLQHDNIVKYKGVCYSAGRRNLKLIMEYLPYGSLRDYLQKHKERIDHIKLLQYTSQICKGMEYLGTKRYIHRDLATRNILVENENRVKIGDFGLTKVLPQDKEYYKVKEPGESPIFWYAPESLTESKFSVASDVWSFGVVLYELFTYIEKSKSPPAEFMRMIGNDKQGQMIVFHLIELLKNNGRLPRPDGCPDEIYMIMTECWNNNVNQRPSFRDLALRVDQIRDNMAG
Chain of human Mitogen-Activated Protein Kinase 1 (MAPK 1), MAPK1 (gene 5594) (P28482 whole entry, looked up): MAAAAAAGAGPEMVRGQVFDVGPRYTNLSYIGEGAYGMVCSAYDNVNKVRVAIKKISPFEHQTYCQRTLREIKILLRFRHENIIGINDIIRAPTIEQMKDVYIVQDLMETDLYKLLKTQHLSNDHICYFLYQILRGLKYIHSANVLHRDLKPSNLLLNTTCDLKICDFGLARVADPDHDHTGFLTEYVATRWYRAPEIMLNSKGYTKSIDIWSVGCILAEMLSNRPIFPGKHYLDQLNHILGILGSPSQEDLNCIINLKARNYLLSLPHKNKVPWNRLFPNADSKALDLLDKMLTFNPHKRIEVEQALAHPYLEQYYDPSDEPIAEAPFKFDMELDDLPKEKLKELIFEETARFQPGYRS
Chain of Mitogen-activated protein kinase 3 (Homo sapiens) (P27361 whole entry, looked up): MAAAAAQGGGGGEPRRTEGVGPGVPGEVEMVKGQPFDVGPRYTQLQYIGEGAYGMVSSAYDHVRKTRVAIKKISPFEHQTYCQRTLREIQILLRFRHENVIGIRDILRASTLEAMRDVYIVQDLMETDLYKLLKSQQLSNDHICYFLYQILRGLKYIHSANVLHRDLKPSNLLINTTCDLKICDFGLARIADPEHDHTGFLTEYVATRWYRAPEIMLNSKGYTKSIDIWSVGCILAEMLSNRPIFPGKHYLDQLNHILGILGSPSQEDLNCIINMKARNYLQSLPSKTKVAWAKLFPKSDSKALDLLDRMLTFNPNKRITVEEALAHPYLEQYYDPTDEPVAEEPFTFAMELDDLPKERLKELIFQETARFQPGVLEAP

Consider `CC[C@H](C)[C@H]1O[C@]2(C=C[C@@H]1C)C[C@@H]1C[C@@H](C/C=C(\C)[C@@H](O[C@H]3C[C@H](OC)[C@@H](O[C@H]4C[C@H](OC)[C@@H](O)[C@H](C)O4)[C@H](C)O3)[C@@H](C)/C=C/C=C3\CO[C@@H]4[C@H](O)C(C)=C[C@@H](C(=O)O1)[C@]34O)O2` (tested in a mixture with another compound), for which the AC50 in assay [1] is 13.8 µM (active); in assay [2], 25 µM (active).
Take `Oc1ccc(Cl)cc1Cc1ccccc1`: the result in assay [3] and in assay [4] was inactive. Moreover, the AC50 in assay [4] was 6.03 µM (active); in assay [5] it was 6.41 µM (active).
Turning to `COC(=O)c1ccccc1S(=O)(=O)NC(=O)N(C)c1nc(C)nc(OC)n1`, the molecule was classed as inactive in assay [6] and in assay [7]. Moreover, the AC50 in assay [3] is 9.14 µM (active).
